Records with an inconclusive call do not appear. The source made the active and inactive calls. Calls follow the shape of the dose curve; as a rule, active = well fitted inhibition curve with a large enough effect; inconclusive = small, poorly fitted or top-dose-only effect; inactive = flat fitted curve, though single readings scatter. Bridge positions count the residues as written; N and C are the ends. Square brackets hold non-standard residues; d marks the D form. Peptide text beside a SMILES is read from it. * marks the point of attachment. Octanoyl(6-Me) = CCC(C)CCCCC(=O)*; Dab = NCC[CH](N)C(=O)O
The compounds below were run on CP203 (assay: qHTS profiling for inhibitors of Plasmodium falciparum proliferation (AID 504749; also: nearly all actives have a fitted effect of over 60% in size;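 as to activity, negative = inhibition: 0% = DMSO vehicle and full inhibition = artemisinin control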)). Details: P. falciparum in erythrocytes, SYBR Green DNA, 72 h; series mostly up to 28.7 µM; activity, negative = inhibition: at the top concentration.
Source text: NIH National Institute of Allergy and Infectious Diseases [NIAID] NIH Chemical Genomics Center [NCGC] MLPCN Grant: None Assay Provider: Xinzhuan Su, NIAID NCGC Assay Overview: Plasmodium falciparum is a virulent malarial parasite that kills 1-2 million people worldwide each year. Transmitted by mosquitoes, the sporozoite form of the parasite enters the blood stream to infect hepatocytes, where they become merozoites that infect red blood cells (erythrocytes). Within erythrocytes, merozoites begin a […] cycle of growth and division, after which the parasite is released to infect new red blood cells. Gametocytes, which form within erythrocytes as well, circulate in the bloodstream and are ingested by the mosquito, thereby completing the life cycle. To profile malarial isolates for differential chemical responses and to identify inhibitors of malarial growth, an assay that measures P. falciparum growth and replication within erythrocytes was employed. This assay uses a DNA binding fluorescent dye (SYBR Green) to detect parasite DNA following cell lysis. Because mature erythrocytes lack DNA, only Plasmodium-derived DNA is detected.
NCGC Assay Protocol Summary: The SYBR Green viability assay was adapted from a method described previously (Plouffe et al., 2008). For screening 3 ul culture medium was dispensed into 1536 well black clear bottom plates (Aurora Biotechnologies) using a Multidrop Combi (Thermo Fisher Scientific Inc.), 23 nL compounds in DMSO were added by a pin tool (Kalypsys), and 5 ul of erythrocytes infected with P. falciparum (0.3% parasitemia, 2.5% hematocrit final concentration) were added. The plates were incubated at 37 C in a humidified incubator in 5% CO2 for 72 h, and 2 ul lysis buffer (20 mM Tris HCl, 10 mM EDTA, 0.16% saponin, 1.6% triton X, 10X SYBR Green I supplied as 10,000X […] by Invitrogen) was added to each well. The plates were mixed for 25 sec with gentle shaking and incubated overnight at room temperature in the dark. The following morning, fluorescence intensity at 485(14) nm excitation and 535(25) nm emission wavelengths was measured on an EnVision (Perkin Elmer) plate reader. Plate reads were normalized relative to the control inhibitor (0.29 uM artemisinin) and vehicle (DMSO) wells present on each plate and then corrected by an algorithm using vehicle-only control plates at the beginning and end of the compound plate stack.
Potency is read from the fitted curve at half-maximal effect.

Structure (SMILES) | activity, negative = inhibition | Potency
CC(=O)OC1CC2CCC1(C)C2(C)C (stereo not drawn) | 1.73% (inactive) | 
Nc1nc(Cl)nc2c1ncn2C1CC(O)C(CO)O1 (stereo not drawn) | -18.6% (inactive) | 
CCN1/C(=C/C=C/C=C/c2sc3ccccc3[n+]2CC)Sc2ccccc21 |  | 6.75 µM (active)
C=C[C@]1(C)C[C@@H](OC(=O)CSCCN(CC)CC)[C@]2(C)C(C)CC[C@]3(CCC(=O)[C@H]32)[C@@H](C)[C@@H]1O (stereo partly drawn) |  | 13.5 µM (active)
CC1(C)S[C@@H]2[C@H](NC(=O)COc3ccccc3)C(=O)N2[C@H]1C(=O)O | 6.75% (inactive) | 
C/C=C\c1ccc(OC)cc1 | 1.19% (inactive) | 
CO/N=C(/C(=O)N[C@@H]1C(=O)N2C(C(=O)O)=CCS[C@H]12)c1csc(N)n1 | 5.05% (inactive) | 
CC1CCC(C(C)C)C(OC(=O)c2ccccc2O)C1 (stereo not drawn) | 7.72% (inactive) | 
O=NCc1ccc([N+](=O)[O-])o1 | -5.93% (inactive) | 
CCC(C)n1ncn(-c2ccc(N3CCN(c4ccc(OCC5COC(Cn6cncn6)(c6ccc(Cl)cc6Cl)O5)cc4)CC3)cc2)c1=O (stereo not drawn) | 0.861% (inactive) | 
CN1CC[C@H](CN2c3ccccc3Sc3ccccc32)C1 |  | 9.53 µM (active)
CCC(C)CCCCC(=O)NC(CCN)C(=O)NC(C(=O)NC(CCN)C(=O)NC1CCNC(=O)C(C(C)O)NC(=O)C(CCN)NC(=O)C(CCN)NC(=O)C(CC(C)C)NC(=O)C(Cc2ccccc2)NC(=O)C(CCN)NC1=O)C(C)O (stereo not drawn) ({Octanoyl(6-Me)}-[Dab]T[Dab][Dab][Dab]FL[Dab][Dab]T; lactam 4-C; configuration not given here) | 11.3% (inactive) | 
NC1=NC(S)C2N=CN=C2N1 (stereo not drawn) | -4.77% (inactive) | 
CN(C)CCCCCCN(C)C | -0.289% (inactive) | 
C1OCOCO1 | -1.81% (inactive) | 
Cc1cc(CC(C)CC(C)(C)C)n(O)c(=O)c1 (stereo not drawn) |  | 3.38 µM (active)
CC(=O)O[C@@]12CO[C@@H]1C[C@H](O)[C@@]1(C)C(=O)[C@H](O)C3=C(C)[C@@H](OC(=O)C(O)[C@@H](NC(=O)OC(C)(C)C)c4ccccc4)C[C@@](O)([C@@H](OC(=O)c4ccccc4)[C@H]21)C3(C)C (stereo partly drawn) |  | 0.0536 µM (active)
CC(C)CN(C[C@@H](OP(=O)(O)O)[C@H](Cc1ccccc1)NC(=O)O[C@@H]1CCOC1)S(=O)(=O)c1ccc(N)cc1 | 4.96% (inactive) | 
